Measured values as given in PubChem BioAssay (NCI).
The panel holds about 79,000 compounds, 15% with a hit somewhere; the sample as a whole holds those more often. Calls of active or inactive are those of the source. Cut-off read from the data, not from the text of the source: active = growth inhibition above about 70%; inactive = the rest. Where a SMILES comes first, the peptide text is derived from it. [ ]: non-standard residue; d: D form. The star is where a group is joined. Cbz = O=C(OCc1ccccc1)*; Dha = C=C(N)C(=O)O

assay: NCI Yeast Anticancer Drug Screen. Data for the mec2-1 strain (AID 157); details: S. cerevisiae mec2-1 strain, at 50.0 µM, active compounds read high
Method in brief: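 Compounds were applied to mec2-1 yeast cells. Their growth was then compared with that of vehicle-treated cultures to give growth inhibition.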

SMILES	growth inhibition
c1ccc(COC(c2ccccc2)(c2ccccc2)c2ccccc2)cc1	-2.2% (inactive)
N#CC(c1ccccc1)C1CCN(Cc2ccccc2)CC1 (stereo not given)	20.8% (inactive)
O=c1n(CCO)nc2n1CCCN2	10.9% (inactive)
Cc1ccccc1C(=O)N1CCOCC1	3.7% (inactive)
CC1(C)CC(=O)C2(C)C(C1O)C2C1C2C(O)C(C)(C)CC(=O)C21C (stereo not given)	3.25% (inactive)
O=C(O)CSCCOCCSCC(=O)O	-54% (inactive)
CCCCCSC	-12.1% (inactive)
c1ccc(B2OB(c3ccccc3CN3CCCC3)OB(c3ccccc3CN3CCCC3)O2)c(CN2CCCC2)c1	4.15% (inactive)
C=C(C)C1CC/C(C)=C/CC[C@]2(C)O[C@H]2CC/C(COC(C)=O)=C\[C@@H]1O (stereo not given in full)	-8.7% (inactive)
CCC(C)CCC(N)C(=O)O (stereo not given)	11.4% (inactive)
c1cc2c3c(cccc3c1)-c1nc3ccccc3nc1-2	-21.4% (inactive)
Cc1nc(N)nc(C)c1N=Nc1cc(Cl)cc(Cl)c1	4.15% (inactive)
CCCCCCCCCCCc1cc(=O)n(-c2cc(Cl)ccc2Cl)n1C	99.3% (active)
CCCCCNC(=O)C(C)O (stereo not given)	-8.3% (inactive)
CC1C(c2ccccc2)=C(c2ccccc2)C(c2ccccc2)=C(c2ccccc2)C1c1ccccc1 (stereo not given)	-19.8% (inactive)
O=S(Cc1ccccc1)CC(O)CO (stereo not given)	5.95% (inactive)
NC(=NC1CCCCC1)c1ccc(C(=O)OCC2CCCCC2)cc1	12.6% (inactive)
CCCCC1(CCBr)C(=O)NC(=Nc2ccccc2)NC1=O (stereo not given)	-5.35% (inactive)
Cn1c(=O)c2nsnc2n(C)c1=O	-11% (inactive)
CC(=O)OC12c3ccccc3C(c3ccccc31)C1C(=O)N(c3ccccc3O)C(=O)C12 (stereo not given)	-17.4% (inactive)

SMILES	growth inhibition
O=C(O)C(Nc1ccc(Cc2ccc(NC(C(=O)O)c3ccccc3)cc2)cc1)c1ccccc1 (stereo not given)	86% (active)
Cc1nc(-c2ccccc2)ncc1C(O)CN(C)C (stereo not given)	-6.45% (inactive)
CNC(=O)c1ccccc1C(O)c1ccc(C)cc1 (stereo not given)	-6.3% (inactive)
CN(C)c1ccc(C2SCC(=O)N2NS(=O)(=O)c2cccc(C(=O)O)c2)cc1 (stereo not given)	-21.2% (inactive)
COc1cc(C(C)S(=O)(=O)O)ccc1O (stereo not given)	1.7% (inactive)
O=C1NCC/C1=C\c1ccccc1	-10.7% (inactive)
NC1=NC=NCN1c1ccc(N)cc1	-2.65% (inactive)
O=c1[nH]cnc2c1sc(=S)n2-c1ccccc1	-10.5% (inactive)
CC(C)CCC[C@@H](C)[C@H]1CC[C@H]2[C@@H]3CC[C@H]4CC5(C[C@]4(C)[C@H]3CC[C@]12C)Nc1ccccc1S5 (stereo not given in full)	-19.9% (inactive)
Nc1nc(Sc2ccccn2)ccc1[N+](=O)[O-]	-12.8% (inactive)
O=C(O)/C=C(/C(=O)O)c1cccn1Cc1ccccc1	14.2% (inactive)
c1ccc(CN2CCCNCC2)cc1	-1.4% (inactive)
C=C(NC(=O)CNC(=O)OCc1ccccc1)C(=O)O (Cbz-Gly-[Dha]-OH)	11.2% (inactive)
OCCCCCCOc1ccc(-c2cc(-c3ccccn3)nc(-c3ccccn3)c2)cc1	67.5% (inactive)
Cc1ccccc1/C=N\N=C\c1ccco1	-6.5% (inactive)
O=C(CN1C(=O)c2ccccc2C1=O)C(O)CN1C(=O)c2ccccc2C1=O (stereo not given)	0.6% (inactive)
CC(NC(=O)OC(C)(C)C)C(=O)NC(Cc1ccccc1)C(=O)NCC(=O)ON=C1CCCC1 (stereo not given)	4.1% (inactive)
Cc1cc(=O)[nH]c(NN2C(Cl)C(=O)C2c2ccc(Cl)cc2)n1 (stereo not given)	7.45% (inactive)
CCOc1cc(=O)cc2n(-c3cc(OCC)c(OC)c(OCC)c3)c3ccccc3nc1-2	11.7% (inactive)
Cc1ccc(C(=O)O)c(=O)[nH]1	-26.1% (inactive)

assay: NCI Yeast Anticancer Drug Screen. Data for the sgs1 mgt1 strain (AID 161);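 note: 0% = growth of cultures given vehicle only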; details: S. cerevisiae sgs1 mgt1 strain, at 50.0 µM, active compounds read high
Method in brief: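 Yeast cells carrying a defined DNA-repair defect were exposed to test compounds. Growth inhibition was measured relative to vehicle-treated controls.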

SMILES	growth inhibition
c1ccc(COC(c2ccccc2)(c2ccccc2)c2ccccc2)cc1	10.4% (inactive)
N#CC(c1ccccc1)C1CCN(Cc2ccccc2)CC1 (stereo not given)	48.1% (inactive)
O=c1n(CCO)nc2n1CCCN2	7.2% (inactive)
Cc1ccccc1C(=O)N1CCOCC1	-0.1% (inactive)
CC1(C)CC(=O)C2(C)C(C1O)C2C1C2C(O)C(C)(C)CC(=O)C21C (stereo not given)	-5.3% (inactive)
O=C(O)CSCCOCCSCC(=O)O	-17.1% (inactive)
CCCCCSC	11.2% (inactive)
c1ccc(B2OB(c3ccccc3CN3CCCC3)OB(c3ccccc3CN3CCCC3)O2)c(CN2CCCC2)c1	0.05% (inactive)
C=C(C)C1CC/C(C)=C/CC[C@]2(C)O[C@H]2CC/C(COC(C)=O)=C\[C@@H]1O (stereo not given in full)	2.2% (inactive)
CCC(C)CCC(N)C(=O)O (stereo not given)	-3.95% (inactive)
c1cc2c3c(cccc3c1)-c1nc3ccccc3nc1-2	-5.2% (inactive)
Cc1nc(N)nc(C)c1N=Nc1cc(Cl)cc(Cl)c1	-2.2% (inactive)
CCCCCCCCCCCc1cc(=O)n(-c2cc(Cl)ccc2Cl)n1C	99.5% (active)
CCCCCNC(=O)C(C)O (stereo not given)	-9.7% (inactive)
CC1C(c2ccccc2)=C(c2ccccc2)C(c2ccccc2)=C(c2ccccc2)C1c1ccccc1 (stereo not given)	2.6% (inactive)
O=S(Cc1ccccc1)CC(O)CO (stereo not given)	2.7% (inactive)
NC(=NC1CCCCC1)c1ccc(C(=O)OCC2CCCCC2)cc1	45.5% (inactive)
CCCCC1(CCBr)C(=O)NC(=Nc2ccccc2)NC1=O (stereo not given)	10.3% (inactive)
Cn1c(=O)c2nsnc2n(C)c1=O	-14.2% (inactive)
CC(=O)OC12c3ccccc3C(c3ccccc31)C1C(=O)N(c3ccccc3O)C(=O)C12 (stereo not given)	-4.15% (inactive)

SMILES	growth inhibition
O=C(O)C(Nc1ccc(Cc2ccc(NC(C(=O)O)c3ccccc3)cc2)cc1)c1ccccc1 (stereo not given)	92% (active)
Cc1nc(-c2ccccc2)ncc1C(O)CN(C)C (stereo not given)	5.35% (inactive)
CNC(=O)c1ccccc1C(O)c1ccc(C)cc1 (stereo not given)	17.6% (inactive)
CN(C)c1ccc(C2SCC(=O)N2NS(=O)(=O)c2cccc(C(=O)O)c2)cc1 (stereo not given)	-10.8% (inactive)
COc1cc(C(C)S(=O)(=O)O)ccc1O (stereo not given)	8.45% (inactive)
O=C1NCC/C1=C\c1ccccc1	-4.6% (inactive)
NC1=NC=NCN1c1ccc(N)cc1	3.85% (inactive)
O=c1[nH]cnc2c1sc(=S)n2-c1ccccc1	10.2% (inactive)
CC(C)CCC[C@@H](C)[C@H]1CC[C@H]2[C@@H]3CC[C@H]4CC5(C[C@]4(C)[C@H]3CC[C@]12C)Nc1ccccc1S5 (stereo not given in full)	-6.2% (inactive)
Nc1nc(Sc2ccccn2)ccc1[N+](=O)[O-]	-2.1% (inactive)
O=C(O)/C=C(/C(=O)O)c1cccn1Cc1ccccc1	19.6% (inactive)
c1ccc(CN2CCCNCC2)cc1	-0.25% (inactive)
C=C(NC(=O)CNC(=O)OCc1ccccc1)C(=O)O (Cbz-Gly-[Dha]-OH)	7.4% (inactive)
OCCCCCCOc1ccc(-c2cc(-c3ccccn3)nc(-c3ccccn3)c2)cc1	68.9% (inactive)
Cc1ccccc1/C=N\N=C\c1ccco1	-5.25% (inactive)
O=C(CN1C(=O)c2ccccc2C1=O)C(O)CN1C(=O)c2ccccc2C1=O (stereo not given)	2.05% (inactive)
CC(NC(=O)OC(C)(C)C)C(=O)NC(Cc1ccccc1)C(=O)NCC(=O)ON=C1CCCC1 (stereo not given)	32.6% (inactive)
Cc1cc(=O)[nH]c(NN2C(Cl)C(=O)C2c2ccc(Cl)cc2)n1 (stereo not given)	4.2% (inactive)
CCOc1cc(=O)cc2n(-c3cc(OCC)c(OC)c(OCC)c3)c3ccccc3nc1-2	23.6% (inactive)
Cc1ccc(C(=O)O)c(=O)[nH]1	5.3% (inactive)
